Shown is part of a subset that was picked to be rich in hits.
TbPYK inhibitor = qHTS of Trypanosoma Brucei Inhibitors; 0.12% of 410,000 active; Potency, µM (top dose mostly 76.8 µM), hits mostly inhibitors; TbPYK enzyme, Kinase-Glo Plus ATP luminescence, 45 min; pyruvate kinase (Trypanosoma brucei), Q57TT1; note: nearly all actives have a fitted effect of over 50% in size
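Luminescent Kinase-Glo Plus end-point after 45 min room-temperature reaction of T. brucei pyruvate kinase started with 130 uM ADP (final). Buffer TEA 50 mM pH 7.2 with KCl, MgCl2, BSA, Tween-20; titration-based qHTS with fitted concentration-effect curves.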
Shiga toxin inh = A qHTS for Small Molecule Inhibitors of Shiga Toxin; inhibition, % at 38.7 µM; Vero cells, Shiga toxin protein synthesis inhibition reporter; 9.2% of 290,000 active; AID 2315, 2010; in the data active = inhibition mostly above about 28%, no sharp cut-off; inactive = mostly below about 43%
Sm TGR block = qHTS Assay for the Inhibitors of Schistosoma Mansoni Peroxiredoxins; Schistosoma mansoni thioredoxin glutathione reductase (TGR), Q962Y6; purified TGR, DTNB reduction, TNB absorbance 405 nm; Potency, µM (top dose mostly 114 µM), usual class: inhibitors; 3% of 360,000 active; note: nearly all actives have a fitted effect of over 60% in size
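Kinetic colorimetric format: TGR-catalysed, NADPH-driven DTNB reduction monitored via TNB absorbance. Enzyme dispensed at 20 nM; compound exposure 15 min at room temperature before reaction start.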
Cycloheximide cs = Cycloheximide Counterscreen for Small Molecule Inhibitors of Shiga Toxin | cell reporter, cycloheximide protein synthesis inhibition counterscreen | max response, % | 12% of 300,000 active; in the data active = max response mostly above about 13%, no sharp cut-off; inactive = mostly below about 14%; note: read at 38.3 µM for the half of the compounds with a filed dose
FBPA Giardia inh = qHTS Assay for Inhibitors of Fructose-1,6-bisphosphate Aldolase from Giardia Lamblia; A8B2U2; purified Giardia FBPA; Potency, µM (highest dose often 59.6 µM), actives largely listed as inhibitors; 0.71% of 290,000 active; note: nearly all actives have a fitted effect of over 55% in size
Target sequence (A8B2U2 whole entry, looked up): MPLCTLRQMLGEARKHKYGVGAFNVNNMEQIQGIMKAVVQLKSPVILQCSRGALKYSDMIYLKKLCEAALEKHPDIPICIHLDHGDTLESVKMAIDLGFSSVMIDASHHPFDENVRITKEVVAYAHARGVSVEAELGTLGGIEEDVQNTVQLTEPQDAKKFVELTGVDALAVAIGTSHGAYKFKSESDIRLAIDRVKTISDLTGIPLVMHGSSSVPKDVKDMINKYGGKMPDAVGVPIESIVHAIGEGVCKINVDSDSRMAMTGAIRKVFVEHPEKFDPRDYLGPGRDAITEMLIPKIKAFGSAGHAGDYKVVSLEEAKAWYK
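Giardia FBPA (40 nM reagent) was preincubated 10 min at RT with compound (up to 57.5 uM final), then substrate plus GAPDH/TPI/NAD/arsenate coupling system with diaphorase/resazurin was added; resorufin fluorescence (525/598 nm) was read after 20 min.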
LmPK inh = qHTS Assay for Inhibitors of Leishmania Mexicana Pyruvate Kinase (LmPK). Q27686. purified LmPK, Kinase-Glo ATP luminescence, 1 h. Potency, µM (highest dose often 57.5 µM), most hits filed as inhibitors. 0.37% of 290,000 active
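ATP generated from ADP (0.1 mM) and PEP (0.5 mM) by 0.1 nM LmPK over 1 h at room temperature (pH 7.2 imidazole buffer) was detected by coupled luciferase luminescence. Values were normalized to uninhibited and no-enzyme wells.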
A number is an active result; i = inactive; ? = inconclusive; nt = not tested or not shown. Unless noted, calls come from the whole dose curve; as a rule, active = well fitted curve in the direction sought with a large enough effect; inconclusive = small, poorly fitted or top-dose-only effect, or another doubt; inactive = no such curve, though single readings can be large; an effect the other way counts as inactive or inconclusive.

SMILES | TbPYK inhibitor | Shiga toxin inh | Sm TGR block | Cycloheximide cs | FBPA Giardia inh | LmPK inh
COc1ccc(-c2nc(NC3=NCCCCC3)sc2C)cc1 | i | i | i | i | i | i
O=C(/C=C/c1ccco1)N1CCN(S(=O)(=O)c2ccccc2)CC1 | i | nt | nt | nt | nt | nt
O=C(OCC(=O)N1CCCCCC1)c1ccc([N+](=O)[O-])cc1Cl | i | i | i | 15 | i | i
COc1ccc2nc(NC(=O)CSc3nnc(N)s3)sc2c1 | i | i | i | i | i | i
O=C(NCc1ccc2c(c1)OCO2)c1nc(Cn2cc([N+](=O)[O-])cn2)no1 | i | i | i | i | i | i
N#Cc1ccc(CN2CCC3(CC2)CCN(C(=O)c2cccc(F)c2)CC3)cc1 | i | nt | nt | nt | i | nt
Cc1ccc(/C(O)=C2/C(=O)C(=O)N(c3ccccn3)C2c2ccc(F)cc2)cc1 (stereo not drawn) | i | i | ? | 19.4 | i | i
COc1ccccc1NC(=O)Nc1ccc(C(N)=O)cc1 | i | i | i | 13 | i | i
Oc1ccc(-c2nccc(-c3ccc(Br)cc3)n2)cc1 | i | 40.3 | i | 17.2 | i | i
COc1ccccc1N1CCN(/N=C/C=C\c2ccco2)CC1 | i | 53 | 40µM | 41 | i | i
CC(=O)Nc1ccc(OCc2nnc(-c3ccccc3)o2)cc1 | i | i | i | i | i | i
Cc1cc(C)cc(NC(=O)c2ccc3nc[nH]c3c2)c1 | i | 64 | i | i | i | i
COc1ccc(N=Cc2cc3c(cc2O)OC(N)=C(C#N)C3c2ccccc2)cc1 (stereo not drawn) | i | i | i | 11 | ? | i
Cn1cc(Br)c(C(=O)NNC(=O)c2cccc(Br)c2)n1 | i | i | 35µM | i | i | i
COc1ccc2nc3sc(C(=O)Nc4ccccc4F)cc3cc2c1 | i | nt | i | nt | nt | nt
C/C(=N\NC(=O)c1c[nH]c2ccccc12)c1ccc2c(c1)OCO2 | i | 42.0 | i | 29.5 | i | i
O=C(CCc1cn2ccccc2n1)NC1CCCc2c1cnn2-c1ccccc1F (stereo not drawn) | i | i | i | i | nt | i
Cc1ccc(NC(=O)CSC2=NN3CCCC(=O)N=C3S2)cc1Cl | i | i | i | i | i | i
CCc1cccc(C)c1NC(=O)CC(C)(C)CC(=O)O | i | i | i | i | i | i
COc1ccc(NC(=O)N2CCCCC2)cc1 | i | i | i | 26 | i | i
N/C(=N\OC(=O)c1ccc2ccccc2c1)c1ccncc1 | i | 117.5 | i | 37.3 | i | i
CCN(C(=O)c1ccc(S(=O)(=O)N2CCC(C)CC2)cc1)C1CCS(=O)(=O)C1 (stereo not drawn) | i | nt | i | nt | nt | nt
CC1(Cc2ccc(F)cc2)C(=O)Nc2ccc(-c3cccnc3)cc21 (stereo not drawn) | i | nt | nt | nt | nt | nt
CC(C)CCOC(=O)/C(=C/c1ccco1)NC(=O)/C=C/c1ccccc1 | nt | i | i | 19.8 | i | i
CC(=O)N1CCOc2cc(S(=O)(=O)Nc3cccc(C(F)(F)F)c3)c(Cl)cc21 | i | nt | i | nt | nt | nt
SMILES | TbPYK inhibitor | Shiga toxin inh | Sm TGR block | Cycloheximide cs | FBPA Giardia inh | LmPK inh
O=C(Nc1nnc(-c2ccccc2F)s1)c1cccnc1 | i | 45.4 | i | 23.2 | i | i
CN(C)c1ccc(C(=O)NCc2ccc3c(c2)OCO3)cc1 | i | i | i | i | i | i
CC(C)(C)c1ccc(CC(=O)N2CCC2(C)C(=O)NS(=O)(=O)c2cccs2)cc1 (stereo not drawn) | i | nt | nt | nt | nt | nt
COc1ccc(NC(=O)N2CCN(C(=O)C(Cc3ccc(F)cc3)NC(C)=O)CC2)cc1 (stereo not drawn) | i | i | i | 9.7 | i | i
Cc1cc(C=O)c(C)n1-c1ccc(N2CCOCC2)cc1 | i | i | i | i | i | i
O=C(OCC(=O)N1CCCC1)c1ccccc1OCc1ccccc1 | i | i | i | 21 | i | i
O=C1CSC(c2ccccn2)N1c1cccc(Cl)c1 (stereo not drawn) | i | i | i | i | i | i
C/C(Cn1cnc([N+](=O)[O-])n1)=N\NC(=O)c1ccc(O)cc1O | i | 86.7 | i | 42.1 | i | i
CC(C)C(C)NC(=O)COc1ccc(OCc2ccccc2)cc1 (stereo not drawn) | i | i | i | i | i | i
